# Test results: ChEMBL document CHEMBL4513216, “Probing the Open Global Health Chemical Diversity Library for Multistage-Active Starting Points for Next-Generation Antimalarials” (ACS Infect Dis, 2020)
# Hit rate of the full screen: of about 69,000 compounds, about 8,600 (12%) showed an effect of 50% or more. This is one part of a sample in which strong results are shown more often than they occur.
# Test system: Plasmodium berghei
# Assay: Screen against P. berghei liver stage (PbLuc), transformed with Luciferase, at 10uM
# Type: functional, HepG2
# Details: tested at 10 uM
row,SMILES,INHIBITION
1,O=C(Cc1ccncc1)N1CCC2(CC1)CC(c1ccccc1)CO2 (stereo not given),95.5%
2,Cc1nc(-c2ccccc2)sc1CNC(=O)c1ccc(=O)n(C)c1,39.6%
3,Cn1cc(C2CCCN2C(=O)c2cnc(-c3ccco3)s2)cn1 (stereo not given),23.6%
4,CC(C)C(=O)N1CC[C@H]2N(C)CC[C@@]2(C(=O)Nc2ccccc2)CC1,44.8%
5,Cn1nnc2c1C(COCc1ccccn1)CN(C(=O)c1cccs1)C2 (stereo not given),31.8%
6,Cc1cc(C)n(CCCNC(=O)NCc2c(C)cc(C)[nH]c2=O)n1,38.9%
7,COc1cc(NC(=O)N(C)CC2CC2)ncn1,1.84%
8,O=C(NCc1cc[nH]n1)NCC(O)c1ccc(F)c(F)c1 (stereo not given),-48.4%
9,OC1CCN(Cc2ccc(CNc3ncc(Cl)cc3F)cc2)CC1,63.7%
10,CN1CCCC1c1cncc(C(=O)NCCN2CCCC2)n1 (stereo not given),-40.1%
11,Cc1nonc1CN1CC[C@@](O)(C2CCC2)[C@H](C)C1,21.9%
12,O=C(CCn1c(=O)oc2ccccc21)NCC(O)c1ccc(F)c(F)c1 (stereo not given),-12.5%
13,CN(C)c1nccnc1N1CC[C@@]2(O)CCNC[C@H]2C1,15.8%
14,CCc1ncncc1C(=O)N1CCN(Cc2ccsc2)CC1,31.9%
15,CC(C)NC(=O)[C@@H](NC(=O)N1CCN(c2ccc(Cl)cc2)CC1)C(C)C,65.5%
16,Cc1nnc(N2C[C@@H](OCC3CCCC3)[C@H]3OCCC[C@H]32)s1,-36%
17,C=C1C(C)(C)[C@@H]2CC[C@]1(C(=O)N1CCC(n3cc(CO)nn3)CC1)C2,54.5%
18,O=C(NCc1noc(C2CCCO2)n1)c1cn2ccsc2n1 (stereo not given),25.9%
19,COCC(=O)N1CCC2(CCCN(Cc3cnn(C)c3)C2)C1 (stereo not given),47.4%
20,NS(=O)(=O)c1ccc(NCc2ccccc2F)cc1C(F)(F)F,82.3%
21,CCS(=O)(=O)N1Cc2ncn(CC3CC3)c2C(COCC2CC2)C1 (stereo not given),9.51%
22,Cc1ccc(S(=O)(=O)N2C[C@H]3C[C@H](NC(=O)c4cc[nH]n4)[C@H]3C2)cc1,64.1%

row,SMILES,INHIBITION
1,Cc1c(CCC(=O)N2CCOC(c3cnccn3)C2)cnn1C (stereo not given),-10.4%
2,CCc1cc(=O)n(CC(=O)N2CCCC2)c(-c2cccc(F)c2)n1,46.6%
3,O=C(c1ccncc1F)N1CCCC(c2nccn2CC2CCC2)C1 (stereo not given),36.8%
4,CC(=O)c1ccc(C(=O)N2C[C@H]3CC[C@@H](C2)N(Cc2ccccc2)C3)s1,-52.1%
5,CCc1cnc(CN2CCC(O)(c3cc(OC)cc(OC)c3)CC2)o1,11.3%
6,Cc1cc(C(=O)NCc2ccco2)nn1C,10.075%
7,CN(C)C(=O)N1C[C@@H]2CCCO[C@@H]2[C@H](N(C)Cc2ccco2)C1,41.8%
8,CCc1ncc2c(n1)CN(c1cc(NCCO)nc(N)n1)C2,-63.2%
9,Nc1nnc(CCNc2ncnc3c2CCN(C(=O)C2CC2)C3)s1,-10.2%
10,O=C1[C@@H]2CCN(Cc3ccc(F)cc3)C[C@@H]2OCCN1c1cccnc1,24.9%
11,CC(=O)Nc1ccc(Cl)c(C(=O)N(C)C(C)c2ccon2)c1 (stereo not given),18.3%
12,NC(=O)[C@@H]1Cc2ccccc2CN1S(=O)(=O)N1CCCCC1,51%
13,O=C(c1cccc(F)c1F)N1CCn2c(nnc2C(F)(F)F)C1,34.6%
14,CCc1ccc(NC(=O)C2CCN(C(=O)COC)CC2)cc1,39.3%
15,CCN(Cc1nonc1C)C(=O)Cn1nc(C(F)(F)F)cc1C1CC1,28.89%
16,CCn1nc(C)c(CNC(=O)c2cn(CCC3CCCCN3)nn2)c1C (stereo not given),-25%
17,Cn1nnnc1SCC1(O)CCCCC1,1.74%
18,C[C@@H]1CN(Cc2cc3ccccc3n2C)CC[C@@]1(O)C1CC1,8.7%
19,N#Cc1c(Cl)nsc1NCC1(c2ccccc2)CCC1,84%
20,C[C@H](NC(=O)Cc1csc(-c2cccc(Cl)c2)n1)C(=O)O,35%
21,Cc1cc(C2CCCN(CCS(=O)(=O)c3ccccc3)C2)n[nH]1 (stereo not given),-9.76%
22,CO[C@@H]1CCN(C(=O)Cc2ccsc2)[C@H]1Cc1cccnc1,-41%

row,SMILES,INHIBITION
1,CCNc1nc2cn(-c3ccc(CC)cc3)c(=O)c-2c[nH]1,-14.245%
2,CCc1ccc(C(COC)NC(=O)c2ccc(NC(C)=O)cc2)o1 (stereo not given),18.4%
3,COc1ccccc1N1CCN(C(=O)CSCC2CC2)C(C)C1 (stereo not given),51.2%
4,Cc1cccc(CC(=O)NS(=O)(=O)c2ccc(F)c(F)c2)c1,23.5%
5,C=C(C)COc1ccc(C(CC(=O)OC)c2oc(C)cc(=O)c2O)cc1 (stereo not given),-24.7%
6,O=C1OCCN1CC(=O)N1C[C@@H]2CC[C@H]1CN(C(=O)c1ccccn1)C2,44.8%
7,COCCCNC(=O)Nc1cccc(Cl)c1-n1cccn1,-31.5%
8,Cc1nc(C)n(CC2CCCN2CC(=O)Nc2cccnc2)n1 (stereo not given),-6.39%
9,CC(=O)N1C[C@@H](c2ccsc2)[C@@H]2CN(Cc3ccccc3)CC[C@@H]21,16.9%
10,Cc1cc(-n2c(C)cn(CN(C)CC3CC3)c2=O)no1,-8.9%
11,Cc1nccn1CC1CCCN(C(=O)Cc2ccsc2)C1 (stereo not given),42.5%
12,CCNc1nc2cn(-c3cccc(OC)c3)c(=O)c-2c[nH]1,-76.4%
13,C[C@H]1CN(C(=O)c2ccoc2)C[C@@]12CCN(CCN(C)C)C2=O,-80%
14,Cc1cnn(CCC(=O)N2CCN(c3nc(C)cs3)CC2)c1,62.8%
15,O=C(c1ccc(N2CCCC2)nn1)N1CCCC(n2ccnc2)C1 (stereo not given),29.2%
16,CN1CC(=O)N(C2CCNCC2)Cc2c(NCC(C)(C)C)ncnc21,47.4%
17,COc1ccccc1NC(=O)CC(C)NCCc1sc(C)nc1C (stereo not given),71.3%
18,CN(CC(N)=O)CC(=O)N1CC=C(c2ccccc2)CC1,-46.4%
19,CCc1nc2n(n1)CC(NCc1cnc(N(CC)CC)s1)CC2 (stereo not given),30.5%
20,CCN1CCC(N2CCN(C)C3(CCC(=O)N(CCOC)CC3)C2)CC1 (stereo not given),7.92%
21,CC(O)CN1CCN(Cc2coc(-c3ccccc3Cl)n2)CC1 (stereo not given),-66.7%
